In the library only some 2.8% were active in any assay of this set; here they are far more common.
Pol beta inh – qHTS Assay for Inhibitors of DNA Polymerase Beta; P06746; Pol beta primer extension/strand displacement, fluorescence kinetic; Potency, µM (titrated, usually from 114 µM), for inactives: at the top dose activity change, negative = inhibition, most hits filed as inhibitors; 1.3% of 340,000 active; AID 485314, 2010; note: potency is the fitted concentration of half-maximal effect; % is set by controls: 0 for no effect and ±100 for the full control effect
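Curves were derived by four-parameter Hill fits of normalized qHTS data. The kinetic fluorescent primer-extension read was taken at 0 and 10 min after 50 nM substrate, following a 15 min room-temperature preincubation of 10 nM enzyme with compounds.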
PI5P4K alpha inh – qHTS for Inhibitors of phosphatidylinositol 5-phosphate 4-kinase (PI5P4K). 1.2% of 330,000 active. max response, %. PI5P4Kalpha enzyme, ADP-Glo luminescence, 60 min; hits give low values; active = max response of -50% or lower; inconclusive = between -30% and -50%; inactive = -30% or higher; note: value at the top dose of about 77 µM; % is set by controls: 0 for no effect and ±100 for the full control effect
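Enzyme plus substrate dispensed, test compounds pinned in, then ATP (5 microM final) added. After 60 min at RT, ADP-Glo reagent 1 for 45 min and reagent 2 for 30 min preceded luminescence imaging.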
WRN inhibitor – qHTS for Inhibitors of WRN Helicase | Bifunctional 3'-5' exonuclease/ATP-dependent helicase WRN (Homo sapiens), Q14191 | WRN helicase unwinding, fluorescent forked duplex, kinetic | 0.46% of 360,000 active | Potency, µM (highest dose often 114 µM), for inactives: at the highest dose activity change, negative = inhibition, actives largely listed as inhibitors | AID 651768, 2012; note: potency is the fitted concentration of half-maximal effect; % is set by controls: 0 for no effect and ±100 for the full control effect; nearly all actives have a fitted effect of over 55% in size
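Primary qHTS, 1536-well format. 20 nM WRN + compound, 15 min RT; start with 100 nM forked fluorophore/quencher duplex, 2 mM ATP (final); kinetic read ex 525/em 598 nm.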
Pol kappa inh-1 – qHTS for Inhibitors of Polymerase Kappa; DNA polymerase kappa (Homo sapiens), Q9UBT6; purified Pol kappa, fluorescent DNA synthesis assay, 10 min; Potency, µM (highest dose often 107 µM), without a hit: at the highest dose activity, negative = inhibition, actives largely listed as inhibitors; 0.53% of 400,000 active; AID 588579, 2011; note: potency is the fitted concentration of half-maximal effect; % is set by controls: 0 for no effect and ±100 for the full control effect
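Pol kappa 10 nM + cpd, 15 min RT; start w/ substrate 50 nM final; fluorescence kinetic read, 0 and 10 min. Neg ctrl: buffer, no enzyme.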
Pol eta inh-1 – qHTS for Inhibitors of Polymerase Eta. recombinant Pol eta, fluorescent DNA replication assay. DNA polymerase eta (Homo sapiens), Q9Y253. Potency, µM (series often up to 114 µM), for the others: top-dose activity change, negative = inhibition, usual class: inhibitors. 1.2% of 390,000 active. AID 588591, 2011; note: potency is the fitted concentration of half-maximal effect; % is set by controls: 0 for no effect and ±100 for the full control effect
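Pol eta at 10 nM preincubated with compounds 15 min at room temperature; reaction started with fluorescent substrate (50 nM final) and read kinetically at 0 and 10 min.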
Pol iota inh – qHTS for Inhibitors of Polymerase Iota. Pol iota fluorescent replication assay, 10 min. Potency, µM (top dose mostly 115 µM), for inactives: at the highest dose activity, negative = inhibition, usual class: inhibitors. 1% of 390,000 active. AID 588590, 2011; note: potency is the fitted concentration of half-maximal effect
Target sequence (Q9UNA4 whole entry, looked up): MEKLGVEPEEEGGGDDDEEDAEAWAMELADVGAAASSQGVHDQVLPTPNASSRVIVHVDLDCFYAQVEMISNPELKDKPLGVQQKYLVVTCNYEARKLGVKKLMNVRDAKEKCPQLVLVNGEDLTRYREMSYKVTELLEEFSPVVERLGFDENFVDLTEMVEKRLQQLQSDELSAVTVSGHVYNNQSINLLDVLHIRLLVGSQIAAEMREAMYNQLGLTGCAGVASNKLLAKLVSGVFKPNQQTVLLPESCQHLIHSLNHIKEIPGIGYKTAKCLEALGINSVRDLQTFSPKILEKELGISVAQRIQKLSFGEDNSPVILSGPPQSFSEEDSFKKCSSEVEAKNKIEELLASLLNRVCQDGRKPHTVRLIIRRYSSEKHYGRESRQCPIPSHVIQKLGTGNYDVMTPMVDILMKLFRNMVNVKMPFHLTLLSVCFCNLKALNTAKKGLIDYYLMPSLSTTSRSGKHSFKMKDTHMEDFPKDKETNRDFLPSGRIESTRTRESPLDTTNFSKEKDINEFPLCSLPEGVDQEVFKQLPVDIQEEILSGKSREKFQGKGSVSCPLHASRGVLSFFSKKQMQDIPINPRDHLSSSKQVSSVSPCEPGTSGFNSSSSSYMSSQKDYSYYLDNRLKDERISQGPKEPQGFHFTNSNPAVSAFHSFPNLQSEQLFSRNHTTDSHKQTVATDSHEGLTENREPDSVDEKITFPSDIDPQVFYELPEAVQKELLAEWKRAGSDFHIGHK
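Pol iota at 10 nM preincubated 15 min with compounds at room temperature; reaction started with fluorescent substrate, 50 nM final. Fluorescence read kinetically at 0 and 10 min; buffer-only wells as negative control.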
GALK inh confirm – Confirmation Assay for Inhibitors of Human Galactokinase (GALK); shares compounds with Pol eta inh-1; Potency, µM (series often up to 115 µM), for the others: at the top dose activity, negative = inhibition, actives largely listed as inhibitors; AID 2015, 2009; purified GALK, Kinase-Glo ATP depletion luminescence; 70% of 150 active
Redox cycling – Confirmatory Assay for Inhibitors of Human Galactokinase (GALK): Phenol-HRP redox assay counterscreen; Phenol red-HRP H2O2 redox cycling, absorbance 600 nm; Potency, µM (titrated, usually from 115 µM), inactives show at the highest dose activity change, negative = H2O2 signal, most hits filed as inhibitors; AID 2035, 2009; 40% of 150 active; shares compounds with Pol eta inh-1
HEK293 tox – Secondary Assay for Inhibitors of Human Galactokinase (GALK): HEK-293 Cell Viability Assay | shares compounds with Pol eta inh-1 | HEK-293 viability, ATP luminescence (CellTiter-Glo), 24/48 h | Potency, µM (highest dose often 46.1 µM), without a hit: top-dose activity change, negative = cytotoxicity, actives largely listed as inhibitors | 10% of 170 active; note: potency is the fitted concentration of half-maximal effect; % is set by controls: 0 for no effect and ±100 for the full control effect
Pol kappa inh-2 – qHTS for Inhibitors of Polymerase Kappa: Confirmatory Assay for Cherry-picked Compounds; shares compounds with Pol eta inh-1; purified Pol-kappa, fluorescent strand-displacement substrate; Potency, µM, actives largely listed as inhibitors; 76% of 920 active; AID 720501, 2013; note: potency is the fitted concentration of half-maximal effect
Pol eta inh-2 – qHTS for Inhibitors of Polymerase Eta: Confirmatory Assay for Cherry-picked Compounds; Potency, µM, usual class: inhibitors; Pol eta primer extension, TAMRA/BHQ fluorescence, 10 min; AID 720502, 2013; shares compounds with Pol eta inh-1; 64% of 2,600 active; note: potency is the fitted concentration of half-maximal effect
Numbers without * were called inactive; ? = inconclusive; · = not tested or not shown; [ ] = remark or other dose. Unless noted, calls come from the whole dose curve; as a rule, active = well fitted curve in the direction sought with a large enough effect; inconclusive = small, poorly fitted or top-dose-only effect, or another doubt; inactive = no such curve, though single readings can be large; an effect the other way counts as inactive or inconclusive.

SMILES	Pol beta inh	PI5P4K alpha inh	WRN inhibitor	Pol kappa inh-1	Pol eta inh-1	Pol iota inh	Pol eta inh-2	others
Cc1ccc(NC(=O)CN2C(=O)CSc3ccc(S(=O)(=O)N4CCCC4)cc32)cc1F	6%	·	·	2%	-20%	12%	·
CN(C)N=Nc1ccc(S(N)(=O)=O)cc1	68%	-7	8%	-2%	-16%	-11%	·
O=C(COC(=O)Cc1ccc(S(=O)(=O)N2CCOCC2)s1)NCCc1ccccc1	22µM*	·	?	?	79µM*	?	?
CC(C)CSC1=NSC2=NC(=O)/C(=C\c3coc4ccccc4c3=O)C(=N)N12	45µM*	?	?	-30%	18µM*	?	76*
CCOc1ccc(S(=O)(=O)c2cn(Cc3ccccc3C)c3ccc(OC)cc3c2=O)cc1	1%	·	·	-2%	-16%	-27%	·
Cc1cccc(NC(=O)C2CCCN(S(=O)(=O)c3ccc(Br)s3)C2)c1 (stereo not given)	?	·	·	-3%	-26%	23%	·
Cc1nc(-n2nc(C)c(Cc3ccc(Cl)cc3)c2C)sc1C(=O)N1CCC(C)CC1	16%	·	·	-1%	-10%	0%	·
O=C1CCNc2ccc(-c3ccccc3)cc21	8%	-1	-21%	1%	-13%	14%	·
O=C1/C(=C\c2ccc(Br)cc2)SC(=S)N1NS(=O)(=O)c1ccccc1	68%	-56*	?	-16%	50µM*	30%	?
O=C1C(C2=C(O)c3ccccc3C2=O)=Nc2ccccc21	9%	·	-26%	-22%	32µM*	27%	·	GALK inh confirm=24µM*;Redox cycling=15µM*;HEK293 tox=9%
CC(Sc1ccsc1[N+](=O)[O-])C(=O)N1CCN(c2ccccn2)CC1 (stereo not given)	-1%	?	-13%[11.6 µM]	?	35µM*	?	76*
COc1ccc(Cl)cc1NS(=O)(=O)c1cc(-c2cc(C)no2)ccc1C	-7%	·	·	-1%	-2%	6%	·
CCCOc1ccc(Cc2nn3c(=O)/c(=C/c4ccco4)sc3nc2=O)cc1	25µM*	?	56µM*	8.9µM*	25µM*	6.3µM*	?
Cc1cc(C)c2c(=O)cc(C(=O)Nc3sc4c(c3C(=O)NCc3ccccc3)CCCC4)oc2c1	-12%	·	·	-10%	-5%	18%	·
O=C(O)C1CC(O)CN1c1nc(Cl)ccc1[N+](=O)[O-] (stereo not given)	-23%	-1	-1%	-25%	-1%	44%	·
Cc1ccc2c(c1)CCCN2C(=O)c1cnn2c1NC(=C1CC1)C=C2C(F)F	·	·	·	-6%	·	-2%	·
N#CCc1ccc(NC(=O)/C=C/c2ccc([N+](=O)[O-])o2)cc1	?	-59*	?	?	20µM*	45µM*	?
CCOC(=O)N1CCN(Cc2nc3cc(NC(=O)c4ccc(F)cc4)ccc3n2C(C)C)CC1	25%	·	·	-15%	8%	6%	·
OCCCc1cn(-c2ccccc2)c2ccccc12	1%	19	-3%	-12%	-26%	40%	·
Cc1cccn2c(=O)c3cc(C#N)c(=NC(=O)c4ccco4)n(Cc4ccco4)c3nc12	14µM*	?	-29%[57.1 µM]	?	?	?	?
O=C(COC(=O)COc1ccccc1)Nc1ncc([N+](=O)[O-])s1	·	-53*	?	?	10µM*	?	30*	Pol kappa inh-2=12*
CCN(CC)CCNC(=O)c1ccc(Cn2c(SCc3ccccc3)nc3cccnc32)cc1	-26%	·	·	1%	10%	1%	·
CCN(CC)S(=O)(=O)c1ccc(/C=C/C(=O)OCC(=O)NCc2ccco2)cc1	·	-57*	?	?	16µM*	35µM*	?	Pol kappa inh-2=42*
CC(OC(=O)c1ccc(S(=O)(=O)NCc2ccco2)cc1)C(=O)Nc1ccc(Cl)cn1 (stereo not given)	?	?	-34%	-19%	?	?	67*
CCCCCCOc1ccc(-c2nc3ccc(Br)cc3c(=O)o2)cc1	8%	·	·	-3%	-18%	-8%	·
Cc1nc2ccccc2nc1-c1csc(-c2ccccc2)n1	·	·	·	-5%	·	-16%	·
O=[N+]([O-])c1ccc2c(c1)N([O-])C1(CCCCC1)[N+]2=O	-2%	-51*	?	?	22µM*	11µM*	85*
C[C@H](NC(=O)C1CCC(CNC(=O)[C@@H]2CCCN2C(=O)OC(C)(C)C)CC1)C(=O)O (stereo not given in full)	-28%	2	-2%	2%	-13%	22%	·	GALK inh confirm=-2%;Redox cycling=2%;HEK293 tox=2%
Cc1ccn2c(-c3n[nH]c(=S)n3Cc3ccccc3)c(C)nc2c1	?	-29	-7%	-13%	-5%	0%	·
